The record followed here is paper PMC9574860, “Chemical Toolkit for PARK7: Potent, Selective, and High-Throughput” (Journal of Medicinal Chemistry, 2022).

The campaign covered roughly 7,900 compounds. About 400 (5.1%) showed an effect of 50% or more. The sample as a whole holds a higher share of strong results than the screen did.

For the test, the target named is Parkinson's disease protein 7 (PARK7/DJ1) (human, UniProt Q99497). The experiment in a line: primary screen, percent inhibition; read as competition with a fluorescent probe by fluorescence polarization; higher = more effect of the substance. Particulars: 100 µM. As for the experimental part: The screen was conducted using the conditions as described above in 1536-well plates (Corning 3724) with a reaction volume of 8 μL per well. The compound library containing 7887 covalent fragments was purchased at Enamine Ltd. and received as 100 mM DMSO stocks in 384 well LDV Echo plates (Labcyte LP-0200). Stock solutions of 0.26 μM PARK7 and 80 nM JYQ-107 were prepared. Using a Labcyte Echo550 acoustic dispenser, 8 nL of the DMSO stock solution of the library compounds was transferred from the source plates into the empty 1536-well screening plates to obtain a 100 μM final compound concentration. Next, PARK7 (6 μL, final concentration 0.2 μM) was dispensed using a Biotek MultiflowFX liquid dispenser and incubated for 2 h, followed by dispensing the probe JYQ-107 (2 μL, final concentration 20 nM). After 2 h incubation, the FP signal was recorded on a BMG Labtech PHERAstar plate reader (λex/em 480/520 nm). The relative loss of FP signal compared with reference controls was used to calculate the remaining enzyme activity.
Sequence of Parkinson's disease protein 7 (PARK7/DJ1) (Q99497 whole entry, looked up, the tested form may be a part): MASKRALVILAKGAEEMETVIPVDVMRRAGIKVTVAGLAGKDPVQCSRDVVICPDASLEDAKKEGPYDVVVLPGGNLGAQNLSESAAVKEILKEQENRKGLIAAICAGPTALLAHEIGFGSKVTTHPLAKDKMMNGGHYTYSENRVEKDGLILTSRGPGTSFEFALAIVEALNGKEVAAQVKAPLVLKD
For the compound `CS(=O)(=O)NC1CCCN(C(=O)C=Cc2cccnc2)C1` (stereo not drawn), the Inhibition % was 5.3%. The same measure for `C=CC(=O)N1CCCC1C` (stereo not drawn): 7.71%. The same measure for `O=C(N1CCc2sccc2C1)n1ccnc1`: 15.4%; for `N#Cc1nc(F)ccc1O`: 55.2%. Consider `Cc1ccc(C(=O)O)cc1S(=O)(=O)F`, for which the Inhibition % is 99.4%.

Take `CCc1noc(CC)c1CNCc1ccccc1B(O)O`: the Inhibition % is 2.29%. As to `CN(Cc1ccc2c(c1)OCCO2)C(=O)CCl`, the Inhibition % is recorded as 91.9%.

Regarding `CC1CCC(N(C)C(=O)CCl)CC1` (stereo not drawn), the Inhibition % was 101%. With `N#Cc1ccnc2ccnn12` the figure was 4.63%. With `N#CSc1ccc(NC(=O)CCl)c(F)c1` the figure was 72%.

On to `N#CC(=Cc1ccco1)C(=O)Nc1nnc(C(F)F)s1`, for which the Inhibition % was found to be 4.49%. The same measure for `C=CC(=O)NCCN1C(=O)CNC1=O`: 12.9%; for `Cc1cc(NC(=O)CCl)n(-c2ccccc2)n1`: 29.6%; for `C=CC(=O)Nc1ccc2c(c1)COC2`: 11.5%. The same measure for `CN(C)C(=O)Oc1ccc2c(c1)OCO2`: -4.08%; for `C=CC(=O)N1CCCN(C(=O)c2ccco2)CC1`: 1.97%; for `O=S(=O)(F)c1ccc(Cl)c(S(=O)(=O)F)c1`: -3.28%. With `O=C(CCl)Nc1ccc2c(c1)CCC2` the figure was 57.8%; with `COc1ccc(S(=O)(=O)N(C)C)cc1NC(=O)CCl`, 20.4%. Regarding `C=CC(=O)Nc1ccccc1N1CCNC(=O)C1`, the Inhibition % is given as 10.7%. The same measure for `CCN(CC1COc2ccccc2O1)C(=O)CCl` (stereo not drawn): 21.2%; for `CSc1ccccc1NC(=O)CN(C)C(=O)CCl`: 34.6%; for `ClCCCc1nc2ccccc2o1`: 16.4%. The same measure for `Cc1cscc1NS(=O)(=O)c1cccc(S(=O)(=O)F)c1`: 98.1%.

Turning to `Cn1c(=O)c2c(nc(Cl)n2CCS(=O)(=O)F)n(C)c1=O`, the Inhibition % was 3.18%. The same measure for `CS(=O)(=O)c1cccnc1C#N`: 5.26%. With `Cc1conc1NS(=O)(=O)c1ccc(S(=O)(=O)F)cc1` the figure was 27%; with `CC(C)CC(=O)Nc1ccc(C(=O)CCl)cc1`, 3.15%; with `COCCn1c(C)cc(C(=O)CCl)c1C`, 49.1%. The same measure for `CC1C(=O)Nc2ccc(C(=O)CCl)cc21` (stereo not drawn): 85.9%; for `COc1ccccc1CCNC(=O)CCl`: 15.8%.

As for `Cn1nccc1NS(=O)(=O)c1cccc(S(=O)(=O)F)c1`, the Inhibition % is recorded as 89.5%. In the case of `C=CC(=O)N1C[C@]2(C)CC[C@@H](C2)C1(C)C`, the Inhibition % came out at 15%.

`C=CC(=O)N1CCNC(=O)C1`: the Inhibition % is 11.3%. As for `Cc1csc(-n2c(C)cc(C(=O)CCl)c2C)n1`, the Inhibition % is given as 51%. The same measure for `C=CC(=O)N1CCOCC(C)C1` (stereo not drawn): 6.12%; for `O=C(CCl)N1CCc2cc([N+](=O)[O-])ccc21`: 5.06%; for `O=S(=O)(F)c1ccc(S(=O)(=O)Nc2ccccn2)cc1`: 5.71%. Regarding `N#CSCc1nc2ccccc2[nH]1`, the Inhibition % is 24.5%. The same measure for `O=C(CS)Nc1ccccc1`: 50.4%; for `CCc1ccc(B2OC(C)(C)C(C)(C)O2)n1C(=O)OC(C)(C)C`: 5.89%. Turning to `CC1CC(Sc2ccccc2F)C(=O)O1` (stereo not drawn), the Inhibition % turned out to be -0.183%. Turning to `O=C(CCl)N(c1ccccc1)C1CCS(=O)(=O)C1` (stereo not drawn), the Inhibition % amounted to 5.5%. With `C=C(Cl)CSc1nc2ccsc2c(=O)n1C` the figure was 13.1%; with `COCc1n[nH]c(=O)o1`, 2.07%. Consider `CC1(C)OB(c2ccc3ccoc3c2)OC1(C)C`, for which the Inhibition % was determined as 9.89%. With `O=C(CCl)NCCc1ccc(F)cc1` the figure was 26.6%; with `COc1ccc(CCNC(=O)n2ccnc2)cc1OC`, 10.3%. With `N#Cc1ccc(N2CCOC(c3cccs3)C2)cn1` (stereo not drawn) the figure was 4.98%; with `C=CC(=O)N1CCCc2c1nc[nH]c2=O`, 20.2%; with `C=CC(=O)NCC1(C)OCCc2sccc21` (stereo not drawn), 16.4%.

For the compound `Cc1cc(C(=O)CCl)c(C)n1-c1ncn[nH]1`, the Inhibition % amounted to 60%.

For the compound `C=CC(=O)N1C[C@H](F)C[C@H]1C(N)=O`, the Inhibition % was found to be 11.6%. Consider `CN(C)C(=O)Sc1cnc2nccn2c1`, for which the Inhibition % is reported as 3.18%.

Take `O=C(CCl)NNC(=O)C1CC1`: the Inhibition % is 1.1%. With `N#Cc1ccc(Cl)cc1N1CCC(C2OCCO2)CC1` the figure was 2.51%; with `CC(=O)NCCc1cc(C(=O)CCl)ccc1F`, 83.3%; with `CN(Cc1cccc(F)c1)C(=O)CCl`, 44.5%.

On to `CS(=O)(=O)n1cnc2ccccc21`, for which the Inhibition % was 11.4%. As for `Cc1cc(C=C(C#N)C(=O)O)c(C)n1CC1CCCO1` (stereo not drawn), the Inhibition % is on record as 11.7%.

For the compound `O=C(CCl)Nc1ccc(F)cc1`, the Inhibition % amounted to 25.3%. With `CS(=O)(=O)NCCc1ccc(C(=O)CCl)cc1` the figure was 82.8%. Turning to `O=C(CCl)N1c2ccccc2Sc2ccc(Cl)cc21`, the Inhibition % came out at 6.3%. The same measure for `CC(=O)NCc1ccc(S(=O)(=O)F)cc1`: 32.8%.

For the compound `O=C(CCl)Nc1ccc2[nH]c(=O)[nH]c2c1`, the Inhibition % worked out at 34.3%. With `O=C(CCl)Nc1ccccc1C(=O)Nc1ccccc1` the figure was 10.5%. Regarding `O=C(c1ccccc1)N1CCC(CCl)C1` (stereo not drawn), the Inhibition % came out at 2.86%. With `O=C(CCl)N1CCN(C(=O)Nc2ccccc2)CC1` the figure was 64.2%; with `Cc1cccc(N2CCN(C(=O)n3ccnc3)CC2)c1C`, 6.87%; with `O=S(=O)(F)c1ccc(S(=O)(=O)Nc2ccncc2)cc1`, 8.89%. With `O=C(CCl)Nc1ccc(Cl)c(Cl)c1` the figure was 63%; with `N#Cc1nc(-c2ccc(Cl)c(Cl)c2)oc1N`, 5.93%; with `Cc1cc(C)nc(C#N)c1`, 9.14%. The same measure for `CC(c1ccc(F)cc1)N(C)C(=O)Cn1cnc(C#N)n1` (stereo not drawn): 11.3%. As to `CC1CC(Sc2nncn2-c2ccccc2F)C(=O)O1` (stereo not drawn), the Inhibition % worked out at 0.0122%. With `O=C(CCCl)NC1CCCCC1` the figure was 3.8%; with `C=CC(=O)Nc1cc(NC(=O)C2CCC2)ccc1F`, 19.5%. The same measure for `C#CC(=O)Nc1ccc(CC(=O)O)cc1`: 0.397%; for `Cl.O=S(=O)(F)CCNc1ccc(Cl)cc1`: 66%; for `CC1CC(N2CCN(C)c3ccccc3C2)C(=O)O1` (stereo not drawn): 0.987%. The same measure for `N#Cc1cn(CCS)c(=O)[nH]c1=O`: 75.1%.
